Tests used:
Assay in all cases: log2 ratio of Biotin-Ahx-Ub-VS probe labelling (fragment/DMSO); higher = less target engagement (more negative = stronger competition), active = hit call of the paper (q ≤ 0.05, log2 ratio ≤ -1)
Conditions in all cases: compound concentration: 200 uM; treatment time: 3 h
[1] = target: T1, OTUD6B (UniProt Q8N6M0)
T1 sequence (whole entry): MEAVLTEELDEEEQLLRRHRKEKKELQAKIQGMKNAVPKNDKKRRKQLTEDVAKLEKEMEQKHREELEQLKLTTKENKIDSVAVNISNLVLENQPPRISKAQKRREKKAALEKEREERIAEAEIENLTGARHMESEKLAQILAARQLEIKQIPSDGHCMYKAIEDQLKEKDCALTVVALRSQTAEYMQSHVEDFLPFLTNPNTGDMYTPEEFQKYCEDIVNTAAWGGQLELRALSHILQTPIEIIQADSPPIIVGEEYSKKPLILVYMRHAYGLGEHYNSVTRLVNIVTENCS
Outline: (§1)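 HEK293T lysate (495 µg per sample, in Tris/CHAPS/IGEPAL buffer with protease inhibitors) was exposed in triplicate for 3 h to fragment at 200 µM or to vehicle, then to Biotin-Ahx-Ub-VS at 0.5 µM final for 1 h. Labelled DUBs were enriched on NeutrAvidin, digested with LysC and trypsin, and analysed by diaPASEF LC-MS/MS. Spectronaut label-free quantities were normalised to the global median, and values are average log2 ratios of fragment over vehicle from an unpaired t-test. Only proteins with ≥2 unique peptides were used.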

[2] = target: T2, OTUD7B (UniProt Q6GQQ9)
T2 sequence (whole entry): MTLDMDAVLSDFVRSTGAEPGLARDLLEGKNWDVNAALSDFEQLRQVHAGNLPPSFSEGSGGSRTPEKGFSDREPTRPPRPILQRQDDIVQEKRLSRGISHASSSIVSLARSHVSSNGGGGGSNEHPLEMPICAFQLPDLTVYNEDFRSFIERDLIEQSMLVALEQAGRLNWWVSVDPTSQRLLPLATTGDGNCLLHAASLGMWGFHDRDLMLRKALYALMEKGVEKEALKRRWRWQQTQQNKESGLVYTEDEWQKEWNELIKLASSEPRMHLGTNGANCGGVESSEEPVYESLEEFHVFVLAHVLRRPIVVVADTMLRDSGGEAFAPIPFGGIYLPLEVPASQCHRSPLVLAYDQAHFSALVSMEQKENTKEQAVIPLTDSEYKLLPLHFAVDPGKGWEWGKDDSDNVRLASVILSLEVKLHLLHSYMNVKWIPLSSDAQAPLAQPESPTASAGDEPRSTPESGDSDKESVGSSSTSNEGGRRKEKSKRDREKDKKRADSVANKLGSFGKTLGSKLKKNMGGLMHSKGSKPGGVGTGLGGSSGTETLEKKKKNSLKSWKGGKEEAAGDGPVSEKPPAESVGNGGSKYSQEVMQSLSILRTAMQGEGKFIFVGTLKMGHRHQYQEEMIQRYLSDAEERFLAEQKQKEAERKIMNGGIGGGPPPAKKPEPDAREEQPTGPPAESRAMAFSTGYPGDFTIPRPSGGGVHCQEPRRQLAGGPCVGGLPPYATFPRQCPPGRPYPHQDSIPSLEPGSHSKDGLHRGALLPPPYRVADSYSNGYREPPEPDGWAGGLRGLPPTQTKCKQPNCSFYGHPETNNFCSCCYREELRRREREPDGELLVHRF
Outline: as §1

[3] = target: PRPF8 (UniProt Q6P2Q9)
Outline: as §1

[4] = target: T3, PSMD7 (UniProt P51665)
T3 sequence (whole entry): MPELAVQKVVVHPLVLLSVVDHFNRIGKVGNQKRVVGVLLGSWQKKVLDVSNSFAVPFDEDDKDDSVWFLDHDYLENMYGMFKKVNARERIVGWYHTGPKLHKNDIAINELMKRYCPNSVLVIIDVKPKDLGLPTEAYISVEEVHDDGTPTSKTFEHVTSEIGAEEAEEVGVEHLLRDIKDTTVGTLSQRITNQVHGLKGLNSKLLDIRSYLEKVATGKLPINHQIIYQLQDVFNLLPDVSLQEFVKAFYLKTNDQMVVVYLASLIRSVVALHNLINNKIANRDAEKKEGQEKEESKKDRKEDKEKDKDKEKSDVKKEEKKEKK
Outline: as §1

[5] = target: UCHL1 (UniProt P09936)
Outline: as §1

[6] = target: T4, UCHL3 (UniProt P15374)
T4 sequence (whole entry): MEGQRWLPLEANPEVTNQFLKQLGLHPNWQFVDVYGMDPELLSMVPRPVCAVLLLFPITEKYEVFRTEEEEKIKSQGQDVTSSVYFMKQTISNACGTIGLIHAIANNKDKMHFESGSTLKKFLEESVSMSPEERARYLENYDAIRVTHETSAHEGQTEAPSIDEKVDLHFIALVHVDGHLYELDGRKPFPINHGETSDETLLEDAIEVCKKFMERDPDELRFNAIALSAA
Outline: as §1

[7] = target: T5, UCHL5 (UniProt Q9Y5K5)
T5 sequence (whole entry): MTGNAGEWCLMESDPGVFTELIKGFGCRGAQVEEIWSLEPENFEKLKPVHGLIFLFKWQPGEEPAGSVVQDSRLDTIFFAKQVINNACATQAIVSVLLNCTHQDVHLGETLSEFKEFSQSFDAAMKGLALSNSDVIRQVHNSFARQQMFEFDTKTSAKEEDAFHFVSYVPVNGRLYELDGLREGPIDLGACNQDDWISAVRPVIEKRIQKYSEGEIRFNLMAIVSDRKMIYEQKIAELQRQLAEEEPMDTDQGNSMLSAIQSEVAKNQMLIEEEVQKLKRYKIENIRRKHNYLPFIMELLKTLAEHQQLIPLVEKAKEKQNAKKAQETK
Outline: as §1

[8] = target: USP10 (UniProt Q14694)
Outline: as §1

[9] = target: T6, USP15 (UniProt Q9Y4E8)
T6 sequence (whole entry): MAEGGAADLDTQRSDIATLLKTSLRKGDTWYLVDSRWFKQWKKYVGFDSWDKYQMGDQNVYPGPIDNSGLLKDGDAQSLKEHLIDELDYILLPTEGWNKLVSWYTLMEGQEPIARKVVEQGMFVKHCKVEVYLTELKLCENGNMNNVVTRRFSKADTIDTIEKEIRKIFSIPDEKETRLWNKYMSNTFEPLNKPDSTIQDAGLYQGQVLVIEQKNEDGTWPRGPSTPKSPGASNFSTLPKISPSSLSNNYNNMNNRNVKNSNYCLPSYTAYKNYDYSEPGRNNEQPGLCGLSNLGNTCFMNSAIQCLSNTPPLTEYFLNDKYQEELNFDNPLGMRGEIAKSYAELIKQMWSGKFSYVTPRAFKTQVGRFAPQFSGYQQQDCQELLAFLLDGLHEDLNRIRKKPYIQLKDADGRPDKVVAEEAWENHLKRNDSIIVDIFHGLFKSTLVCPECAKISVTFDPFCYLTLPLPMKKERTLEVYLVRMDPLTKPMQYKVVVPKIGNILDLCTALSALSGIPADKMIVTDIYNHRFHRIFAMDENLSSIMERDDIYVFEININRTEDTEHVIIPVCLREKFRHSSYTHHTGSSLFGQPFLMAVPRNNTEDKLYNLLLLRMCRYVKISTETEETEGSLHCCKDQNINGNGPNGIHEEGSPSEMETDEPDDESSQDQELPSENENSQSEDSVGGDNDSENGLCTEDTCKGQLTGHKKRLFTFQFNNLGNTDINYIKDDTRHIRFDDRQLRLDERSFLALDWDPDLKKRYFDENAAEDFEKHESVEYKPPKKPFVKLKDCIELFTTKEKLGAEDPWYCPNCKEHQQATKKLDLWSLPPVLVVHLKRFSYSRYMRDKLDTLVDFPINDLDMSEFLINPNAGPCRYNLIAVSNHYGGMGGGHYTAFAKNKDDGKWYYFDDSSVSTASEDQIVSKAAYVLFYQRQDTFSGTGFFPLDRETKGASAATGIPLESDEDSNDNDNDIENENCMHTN
Outline: as §1

[10] = target: USP16 (UniProt Q9Y5T5)
Outline: as §1

Measured: log2 ratio of Biotin-Ahx-Ub-VS probe labelling

Chain of UCHL1 (P09936 whole entry, looked up): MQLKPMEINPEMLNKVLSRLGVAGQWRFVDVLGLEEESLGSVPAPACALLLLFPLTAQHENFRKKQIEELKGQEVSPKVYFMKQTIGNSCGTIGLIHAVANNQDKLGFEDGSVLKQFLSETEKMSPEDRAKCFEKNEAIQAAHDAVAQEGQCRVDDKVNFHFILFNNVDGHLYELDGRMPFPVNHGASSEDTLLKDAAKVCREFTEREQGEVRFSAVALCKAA
Chain of USP10 (Q14694 whole entry): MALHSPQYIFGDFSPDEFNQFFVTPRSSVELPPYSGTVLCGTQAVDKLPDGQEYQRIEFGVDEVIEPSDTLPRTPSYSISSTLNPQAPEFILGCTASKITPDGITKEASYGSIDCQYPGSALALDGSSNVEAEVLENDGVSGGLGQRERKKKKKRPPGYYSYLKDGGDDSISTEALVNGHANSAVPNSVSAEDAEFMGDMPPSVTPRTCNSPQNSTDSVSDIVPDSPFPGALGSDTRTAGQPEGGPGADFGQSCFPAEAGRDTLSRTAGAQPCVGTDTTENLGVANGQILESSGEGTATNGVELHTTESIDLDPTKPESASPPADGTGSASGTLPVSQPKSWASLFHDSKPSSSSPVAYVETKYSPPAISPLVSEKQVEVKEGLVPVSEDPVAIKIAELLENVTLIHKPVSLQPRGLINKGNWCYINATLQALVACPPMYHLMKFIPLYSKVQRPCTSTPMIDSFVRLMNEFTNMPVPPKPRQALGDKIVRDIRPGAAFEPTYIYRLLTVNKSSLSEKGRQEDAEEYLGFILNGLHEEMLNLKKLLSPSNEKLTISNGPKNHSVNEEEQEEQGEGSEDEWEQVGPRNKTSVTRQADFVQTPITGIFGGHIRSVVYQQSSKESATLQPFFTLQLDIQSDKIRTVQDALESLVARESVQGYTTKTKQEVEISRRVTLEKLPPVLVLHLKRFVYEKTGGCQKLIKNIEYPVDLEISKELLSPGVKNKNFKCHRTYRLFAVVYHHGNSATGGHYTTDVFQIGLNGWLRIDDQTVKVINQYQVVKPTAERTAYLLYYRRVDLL
Chain of USP16 (Q9Y5T5 whole entry, looked up): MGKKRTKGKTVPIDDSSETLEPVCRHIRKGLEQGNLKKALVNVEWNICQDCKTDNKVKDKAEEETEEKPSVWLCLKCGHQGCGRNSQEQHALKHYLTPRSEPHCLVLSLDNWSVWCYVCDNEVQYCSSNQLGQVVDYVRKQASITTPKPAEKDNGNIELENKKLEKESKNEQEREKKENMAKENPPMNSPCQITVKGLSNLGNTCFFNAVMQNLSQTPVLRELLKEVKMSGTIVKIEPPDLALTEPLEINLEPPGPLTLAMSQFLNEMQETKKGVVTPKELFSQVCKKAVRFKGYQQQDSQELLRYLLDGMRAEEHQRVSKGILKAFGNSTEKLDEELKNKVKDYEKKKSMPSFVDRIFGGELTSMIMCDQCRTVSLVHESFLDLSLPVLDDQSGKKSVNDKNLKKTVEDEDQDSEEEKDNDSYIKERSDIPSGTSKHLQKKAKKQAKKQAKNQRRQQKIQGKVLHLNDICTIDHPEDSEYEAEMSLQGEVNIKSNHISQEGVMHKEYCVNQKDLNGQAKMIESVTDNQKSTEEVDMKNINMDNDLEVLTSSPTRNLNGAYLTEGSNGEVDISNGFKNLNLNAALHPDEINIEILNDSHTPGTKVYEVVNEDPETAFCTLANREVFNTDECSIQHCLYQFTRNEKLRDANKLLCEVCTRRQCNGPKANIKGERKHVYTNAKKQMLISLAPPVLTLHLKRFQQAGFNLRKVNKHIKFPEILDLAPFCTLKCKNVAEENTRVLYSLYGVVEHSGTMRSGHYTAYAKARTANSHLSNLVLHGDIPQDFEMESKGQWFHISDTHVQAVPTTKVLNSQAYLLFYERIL

O=C(CCl)Nc1ccc(F)cc1Cl
inactive: [1] -0.388 | [2] -0.667 | [3] 0.079 | [4] -0.115 | [5] -1.44 | [6] -0.112 | [7] -0.49 | [8] -0.129 | [9] 0.0309 | [10] -0.265
